Measured values from PubChem BioAssay AID743143 (Broad Institute, 2013).
Measured potencies and affinities stand elsewhere. Active and inactive are the calls of the source.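 How the source made its calls: active means falling signal curve whose fitted half-maximal dose lies at or below the top valid tested dose; inconclusive means flat fit showing 30 to 70% loss, or poor fit; inactive means rising signal, flat within 30%, or half-maximal dose above top.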

test: viability reduction in hepatoma cells – cell-based, ATP luminescence, dry powder, Set4, cytotoxicity control, dose response (AID 743143); conditions: HepG2 viability, CellTiter-Glo ATP luminescence, 72 h; series mostly up to 26 µM; activity change, negative = cytotoxicity: at the top concentration

Row | Structure (SMILES) | activity change, negative = cytotoxicity
1 | O=C(CCNC(=O)c1ccc(Cl)cc1)N[C@@H]1CCc2ccccc21 | 10.8% (inactive)
2 | CC(C)(C)OC(=O)NCCC(=O)N[C@H]1CCCc2ccccc21 | -10% (inactive)
3 | O=C(CCNC(=O)c1ccc(OC(F)(F)F)cc1)N[C@@H]1CCCc2ccccc21 | -18.2% (inactive)
4 | CC(NC(=O)C1CCCN(C(=O)c2ccc(Cl)cc2)C1)c1ccccc1 (stereo not given) | 1.33% (inactive)
5 | O=C(CCNC(=O)c1ccc(Cl)c(Cl)c1)N[C@@H]1CCCc2ccccc21 | -13.4% (inactive)
6 | O=C(CCNC(=O)c1ccc(C(F)(F)F)cc1)N[C@@H]1CCCc2ccccc21 | -0.327% (inactive)
7 | CC(CC(=O)NC1CCCc2ccccc21)NC(=O)c1ccccc1 (stereo not given) | -8.93% (inactive)
8 | Cc1cccc(C(=O)NCCC(=O)NC2CCCc3ccccc32)c1 (stereo not given) | 10.8% (inactive)
9 | CC(=O)NCCC(=O)N[C@@H]1CCCc2ccccc21 | -4.47% (inactive)
10 | CN(C(=O)CCNC(=O)c1ccc(F)cc1F)C1CCCc2ccccc21 (stereo not given) | 17.2% (inactive)
11 | O=C(CCCNC(=O)c1ccc(OC(F)(F)F)cc1)N[C@@H]1CCCc2ccccc21 | -5.35% (inactive)
12 | O=C(CCNC(=O)c1ccc(Cl)cc1)NC1CCCc2ccccc21 (stereo not given) | -25.1% (inactive)
13 | O=C(CCNC(=O)c1ccc(Cl)cc1)N[C@@H]1CCCc2ccccc21 | -3.06% (inactive)
14 | CC(c1ccccc1)N(C)C(=O)CCNC(=O)c1ccc(Cl)cc1 (stereo not given) | 20.6% (inactive)
15 | COc1ccccc1C(=O)NCCC(=O)NC1CCCc2ccccc21 (stereo not given) | 15.7% (inactive)
16 | O=C(CCNC(=O)c1cccc(Cl)c1)N[C@@H]1CCCc2ccccc21 | 0.415% (inactive)
17 | Cc1ccc(C(=O)NCCC(=O)N[C@@H]2CCCc3ccccc32)cc1 | -0.842% (inactive)
18 | O=C(Cc1ccc(Cl)cc1)NCCC(=O)N[C@@H]1CCCc2ccccc21 | 7.64% (inactive)
19 | CC(NC(=O)CCNC(=O)c1ccc(Cl)cc1)c1ccc(F)cc1 (stereo not given) | -1.19% (inactive)
20 | O=C(CCNC(=O)c1ccc(F)cc1)N[C@@H]1CCCc2ccccc21 | 10.7% (inactive)

Row | Structure (SMILES) | activity change, negative = cytotoxicity
21 | O=C(CCNC(=O)c1ccc(Cl)cc1)NC1CCCCC1 | 8.22% (inactive)
22 | O=C(CCCNC(=O)c1ccc(C(F)(F)F)cc1)N[C@@H]1CCCc2ccccc21 | -4.36% (inactive)
23 | CC(NC(=O)CCNC(=O)c1ccc(Cl)cc1)c1ccc2c(c1)OCO2 (stereo not given) | 1.46% (inactive)
24 | O=C(CCNC(=O)c1ccc2c(c1)OC(F)(F)O2)N[C@@H]1CCCc2ccccc21 | -0.347% (inactive)
25 | O=C(CCCNC(=O)c1ccc(Cl)cc1)N[C@@H]1CCCc2ccccc21 | 0.579% (inactive)
26 | O=C(CNC(=O)c1ccc(C(F)(F)F)cc1)N[C@@H]1CCCc2ccccc21 | 18.8% (inactive)
27 | O=C(CNC(=O)c1ccc(Cl)cc1)N[C@@H]1CCCc2ccccc21 | 1.92% (inactive)
28 | O=C(CCNC(=O)c1ccccc1)N[C@@H]1CCCc2ccccc21 | 5.01% (inactive)
29 | CC(C)(C)OC(=O)NCCC(=O)N[C@@H]1CCCc2ccccc21 | 30.2% (inactive)
30 | C[C@@H](NC(=O)CCNC(=O)c1ccc(Cl)cc1)c1ccccc1 | -1.89% (inactive)
31 | O=C(NC1CCOc2ccccc21)C1CCCN(C(=O)c2ccc(Cl)cc2)C1 (stereo not given) | -10.2% (inactive)
32 | O=C(NC1CCc2ccccc21)C1CCCN(C(=O)c2ccc(Cl)cc2)C1 (stereo not given) | -6.73% (inactive)
33 | CC(CC(=O)N(C)C1CCCc2ccccc21)NC(=O)c1ccccc1 (stereo not given) | -9.54% (inactive)
34 | COc1ccccc1C(C)NC(=O)CCNC(=O)c1ccc(Cl)cc1 (stereo not given) | 17.3% (inactive)
35 | O=C(CNC(=O)c1ccc(OC(F)(F)F)cc1)N[C@@H]1CCCc2ccccc21 | 11.1% (inactive)
36 | COc1ccc(C(=O)NCCC(=O)N[C@@H]2CCCc3ccccc32)cc1 | -11.5% (inactive)
37 | N#Cc1ccc(C(=O)NCCC(=O)N[C@@H]2CCCc3ccccc32)cc1 | -2.19% (inactive)
38 | O=C(CCNC(=O)c1ccc(Cl)cc1)N[C@H]1CCCc2ccccc21 | -7.67% (inactive)
39 | O=C(CCNC(=O)c1ccccc1Cl)NC1CCCc2ccccc21 (stereo not given) | -8.4% (inactive)
40 | NCCC(=O)N[C@@H]1CCCc2ccccc21 | 18.8% (inactive)
